PubChem BioAssay AID1533 (PCMD, 2009)
Out of some 160,000 compounds screened, about 45 (0.03%) were called active. Cut-off read from the data, not from the text of the source: active = inhibition mostly above about 34% (no sharp cut-off); inconclusive = no clear call, values can overlap the other calls; inactive = mostly below about 22%. The entries come from a sample that favours actives as a whole.

Molecular target: dTDP-4-dehydrorhamnose reductase (Mycobacterium tuberculosis (strain ATCC 25618 / H37Rv)) + dTDP-4-dehydrorhamnose 3,5-epimerase (Mycobacterium tuberculosis (strain ATCC 25618 / H37Rv)) (UniProt P9WH09+P9WH11)
Sequence (P9WH09 whole entry, looked up): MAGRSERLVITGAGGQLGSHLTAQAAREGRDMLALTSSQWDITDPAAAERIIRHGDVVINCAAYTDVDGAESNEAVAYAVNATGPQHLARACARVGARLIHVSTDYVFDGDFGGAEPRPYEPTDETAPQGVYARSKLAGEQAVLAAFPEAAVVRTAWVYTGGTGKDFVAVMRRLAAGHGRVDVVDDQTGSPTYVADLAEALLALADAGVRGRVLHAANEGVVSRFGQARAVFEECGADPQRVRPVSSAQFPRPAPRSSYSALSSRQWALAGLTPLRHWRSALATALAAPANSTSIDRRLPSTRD
Sequence (P9WH11 whole entry, looked up): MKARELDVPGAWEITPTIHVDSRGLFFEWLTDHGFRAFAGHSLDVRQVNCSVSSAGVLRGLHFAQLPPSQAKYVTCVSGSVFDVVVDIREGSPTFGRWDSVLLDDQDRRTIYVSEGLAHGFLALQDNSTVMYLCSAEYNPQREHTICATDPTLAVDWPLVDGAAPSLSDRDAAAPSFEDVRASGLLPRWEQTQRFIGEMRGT
Experiment: M. tuberculosis RmlC/RmlD coupled enzyme inhibitors, primary screen, biochemical, compound mixtures, 384-well, from 1536-well plates (AID 1533)
Details: RmlC+RmlD coupled enzyme assay, percent inhibition, primary screen in compound mixtures, stronger effect = higher value
[1] = measured here: mean retest inhibition, at 5.5 µM

CCC(C)NC(=O)C1c2ccccc2Oc2ccccc21 (centres undefined)
inhibition (at 3.6 µM): 10.6% (inactive)

O=[N+]([O-])/C(N=Nc1ccccc1)=N\Nc1ccccc1
inhibition (at 3.6 µM): -9.57% (inactive)

OCC1(Cc2ccccc2C(F)(F)F)CCN(Cc2ccncc2)CC1
inhibition (at 3.6 µM): 9.49% (inactive)

COc1ccc2[nH]c(C(=O)Nc3ccccc3Cl)cc2c1
inhibition (at 3.6 µM): -0.28% (inactive)

C=CCC1(C#N)C(=S)NC(C)=C(C(=O)OCC)C1c1ccccc1 (centres undefined)
inhibition (at 3.6 µM): -2.23% (inactive)

COc1ccc(/C=N/NS(=O)(=O)c2ccc(NC(C)=O)cc2)cc1
inhibition (at 3.6 µM): 10.1% (inactive)

COc1c(N2CCN(C(=S)Nc3ccccc3F)C(C)C2)c(F)cc2c(=O)c(C(=O)O)cn(C3CC3)c12 (centres undefined)
inhibition (at 3.6 µM): 9.08% (inactive)

CN(C)c1ccc(/C=C/C(=O)c2ccc(O)cc2)cc1[N+](=O)[O-]
inhibition (at 3.6 µM): 44.3% (inactive)
inhibition [1]: 5.01%

O=C(O)C(NS(=O)(=O)c1cccc2nsnc12)c1ccccc1 (centres undefined)
inhibition (at 3.6 µM): -10.9% (inactive)

COc1ccc2[nH]c(=S)cc(C)c2c1
inhibition (at 3.6 µM): 1.84% (inactive)

COc1ccc(NC(=O)C2CCC(CNc3c(N4CCCCC4)c(=O)c3=O)CC2)c(OC)c1 (centres undefined)
inhibition (at 3.6 µM): 1.5% (inactive)

COc1ccccc1P(=O)(c1ccccc1)c1ccccc1NC(C)=O (centres undefined)
inhibition (at 3.6 µM): 40.9% (inactive)
inhibition [1]: -18.2%

CCOC(=O)CNc1nc(Cl)nc(Nc2ccccc2)n1
inhibition (at 3.6 µM): 0.72% (inactive)

CCOC(=O)c1sc(NC(=O)CSc2n[nH]c(CC)n2)nc1C
inhibition (at 3.6 µM): -5.04% (inactive)

Cc1c(C)c(C)c2[nH]c(=S)[nH]c2c1C
inhibition (at 3.6 µM): 4.61% (inactive)

Cc1nc2ccc(NC(=S)N3CCC(C)CC3)cc2nc1C
inhibition (at 3.6 µM): 12.1% (inactive)

COC(=O)c1ccccc1N=Nc1c(C)[nH][nH]c1=O
inhibition (at 3.6 µM): -10.6% (inactive)

C/C(=N\NC(=S)NCc1ccccc1)C1CCCCC1
inhibition (at 3.6 µM): 5.23% (inactive)

COc1ccc(C(C(=O)NC(C)(C)C)N(C(=O)Cn2nnc3ccccc32)c2ccc(C(C)=O)cc2)cc1O (centres undefined)
inhibition (at 3.6 µM): 11.7% (inactive)

CCN(CC)CCn1cnc2c1c(=O)n(CCOC(=O)c1cc(OC)c(OC)c(OC)c1)c(=O)n2C
inhibition (at 3.6 µM): 3.47% (inactive)

CC(NC(=O)C(=O)Nc1nccs1)c1ccccc1 (centres undefined)
inhibition (at 3.6 µM): 12.6% (inactive)

N#CC1=C(N)Oc2c(ccc3cccnc23)C1c1ccncc1 (centres undefined)
inhibition (at 3.6 µM): 4.04% (inactive)

O=C(CCCl)Nc1ccc(S(=O)(=O)NCc2ccco2)cc1
inhibition (at 3.6 µM): 4.49% (inactive)

CC(=O)c1sc(NC(=O)C2=NN(c3ccccc3)C(=O)CC2)nc1C
inhibition (at 3.6 µM): -9.61% (inactive)

Cc1ccc(S(=O)(=O)N(C)CC(=O)OCC(=O)Nc2ccccc2)cc1
inhibition (at 3.6 µM): 13.5% (inactive)

CC1Cc2ccccc2N1C1=CC(=O)CC(C)(C)C1 (centres undefined)
inhibition (at 3.6 µM): 10.6% (inactive)

C/C(=N/NC(=O)CC(=O)N/N=C(\C)c1ccc([N+](=O)[O-])cc1)c1ccc([N+](=O)[O-])cc1
inhibition (at 3.6 µM): 11.2% (inactive)

O=C1/C(=C/c2cccs2)SC(=S)N1C1CCS(=O)(=O)C1 (centres undefined)
inhibition (at 3.6 µM): 1.03% (inactive)

CCOC(=O)C(CC)/C(C)=N\NC(=O)c1cccc(C)c1 (centres undefined)
inhibition (at 3.6 µM): 9.71% (inactive)

CCOc1ccc(NS(=O)(=O)c2cc(C)c(C)cc2C)cc1
inhibition (at 3.6 µM): -11.4% (inactive)

Cc1nc2nc(SCC(=O)c3ccccc3)[nH]c2cc1Br
inhibition (at 3.6 µM): 4.73% (inactive)

Cc1ccc(NC(=O)/C(=C\c2ccccc2)NC(=O)c2ccco2)cc1
inhibition (at 3.6 µM): 44% (inactive)
inhibition [1]: 3.08%

O=c1[nH]c(CSc2ccccc2)nc2c1oc1ccccc12
inhibition (at 3.6 µM): 2.42% (inactive)

S=c1[nH]nc(Nc2ccccc2)s1
inhibition (at 3.6 µM): -6.55% (inactive)

Cc1ccc(NNC(=O)C2CCC2)cc1C
inhibition (at 3.6 µM): -0.66% (inactive)

CN1CCc2nc(SC(C(=O)O)c3ccccc3)c(C#N)c(-c3cccs3)c2C1 (centres undefined)
inhibition (at 3.6 µM): -14.8% (inactive)

CCN1C(=O)/C(=c2\s/c(=C3\Sc4ccccc4N3C)c(=O)n2C)N(C)C1=S
inhibition (at 3.6 µM): -7.72% (inactive)

C=CCNC(=S)N1CCc2[nH]c3ccccc3c2C1
inhibition (at 3.6 µM): -7.26% (inactive)

O=C1COc2ccc(C(=O)COC(=O)C3CC(O)CN3S(=O)(=O)c3ccc(Cl)cc3)cc2N1 (centres undefined)
inhibition (at 3.6 µM): -2.3% (inactive)

Cc1cc(=O)oc2cc(OCCC[n+]3ccccc3)ccc12
inhibition (at 3.6 µM): 2.56% (inactive)

CN(C)C(=O)c1nc2ccc(Cl)cn2c1CNCc1cccc(OC(F)(F)F)c1
inhibition (at 3.6 µM): 10.5% (inactive)

O=C(Nc1nnc(COc2ccccc2)s1)Nc1ccccc1F
inhibition (at 3.6 µM): 3.12% (inactive)

CCC/C(C)=N\Nc1nc2c(c(=O)n(C)c(=O)n2C)n1C
inhibition (at 3.6 µM): -3.15% (inactive)

O=C(CCS(=O)(=O)c1ccccc1Cl)Nc1ccc(S(=O)(=O)Nc2ncccn2)cc1
inhibition (at 3.6 µM): 10% (inactive)

Cc1ccc(NC(=O)c2ccc(S(=O)(=O)NCC3CCCO3)cc2)cc1C (centres undefined)
inhibition (at 3.6 µM): 0.36% (inactive)

Cn1nc(C(F)(F)F)c(-c2ccc(F)cc2)c1NC(=O)CSCC(=O)O
inhibition (at 3.6 µM): 10% (inactive)

COc1cc(CN2CCNC(=O)C2CC(=O)NCCc2ncccc2C)cc(OC)c1 (centres undefined)
inhibition (at 3.6 µM): -11.4% (inactive)

CC(=O)Nc1ccc(CC#N)cc1
inhibition (at 3.6 µM): -7.92% (inactive)

N/C(=N\OC(=O)CCCC(=O)O)c1ncc(C(F)(F)F)cc1Cl
inhibition (at 3.6 µM): 2.53% (inactive)

COCCSc1nnc(NC(=O)c2cc(OC)c(OC)cc2[N+](=O)[O-])s1
inhibition (at 3.6 µM): 15.5% (inactive)

Cc1nnc2n1N=C(c1ccc3c(c1)NC(=O)CO3)CS2
inhibition (at 3.6 µM): -5.45% (inactive)

COc1ccc(/C=C/c2nnc(NC(=O)C(C)C)s2)cc1
inhibition (at 3.6 µM): 2.36% (inactive)

NC(=O)Cc1ccc2c(c1)[nH]c1ccccc12
inhibition (at 3.6 µM): -1.93% (inactive)

NC(=O)c1ccc(NC(=O)COC(=O)c2ccc([N+](=O)[O-])cc2)cc1
inhibition (at 3.6 µM): 11.7% (inactive)

Cc1ccc(OCC(=O)Nc2nnc(-c3ccco3)s2)cc1
inhibition (at 3.6 µM): -5.61% (inactive)

CCC(C)(C)NC(=O)C(c1ccc(O)cc1)N(C(=O)Cn1nnc2ccccc21)c1ccc(NC(C)=O)cc1 (centres undefined)
inhibition (at 3.6 µM): 4.36% (inactive)
